Laboratory results reported in PubChem BioAssay AID485273 (Sanford-Burnham Center for Chemical Genomics, 2010).
Among all 330,000 compounds or so, about 1,500 (0.45%) were called active. What follows is part of a selection rich in actives, with near analogues and random picks from the rest. Unmarked numbers belong to inactive results. Cut-off read from the data, not from the text of the source: active = inhibition above about 45% (passing the limit was not always enough); inconclusive = no clear call, values can overlap the other calls.

biological target: Ubiquitin-conjugating enzyme E2 N (Homo sapiens) (UniProt P61088); assay: blockers of UBC13 ubiquitin chain synthesis – biochemical, TR-FRET, uHTS, primary screen (AID 485273); conditions: UBC13 polyubiquitin chain formation, at 20 µM, hits give high values
Sequence (P61088 whole entry, looked up): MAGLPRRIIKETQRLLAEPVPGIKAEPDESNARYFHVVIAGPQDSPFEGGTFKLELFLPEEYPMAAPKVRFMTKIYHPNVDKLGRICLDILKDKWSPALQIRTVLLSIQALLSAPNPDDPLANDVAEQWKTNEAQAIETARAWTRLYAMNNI

Row | Structure (SMILES) | inhibition
1 | CCCCN(C)CCCNC(=O)c1cc(-c2cccs2)nc2ccccc12 | 48.3% (active)
2 | O=C(NCc1csc(-c2cccs2)n1)C1CC1 | -1.3%
3 | O=C(COC(=O)Cn1cnc2ccccc2c1=O)NCC12CC3CC(CC(C3)C1)C2 | 17.4%
4 | COc1ccnc2c1c(=O)n(Cc1cccc(F)c1)c(=O)n2C | 48.2% (active)
5 | O=C(c1ccccc1)c1ccc(C(=O)N2CCN(c3ccccc3)CC2)cc1 | 4.4%
6 | Cc1cccc(C)c1OCC(O)CN1CCCCC1 (stereo not drawn) | 11.2%
7 | CN(C(=O)CSc1nnc(-c2ccc(C(C)(C)C)cc2)n1C)C1CCS(=O)(=O)C1 (stereo not drawn) | -4.3%
8 | S=C(Cc1ccc(Cl)cc1)N1CCOCC1 | 4.3%
9 | COc1ccc(C(CNC(=O)c2ccc(S(=O)(=O)Nc3ccccc3C)cc2)N2CCOCC2)cc1 (stereo not drawn) | -1.4%
10 | CCN(CC)CCNC(=O)CCCCCn1c(=O)[nH]c2cc(C(=O)OC)ccc2c1=O | 9.7%
11 | CCCCN1C(N)=NC[C@@H]1Cc1ccccc1 | -6.3%
12 | CC1(C)Cc2ccccc2-c2nc(CN3CCOCC3)[nH]c(=O)c21 | -5.3%
13 | Cn1c(C(=O)NCCc2ccsc2)cc2c(=O)n(C)c3ccccc3c21 | 20.8%
14 | N#CCCn1ncc2ccccc21 | 0.9%
15 | C#CCOCCOCCOCCNc1nc(N2CCN(C(=O)C([C@@H](C)CC)n3cc(C(N)COC(=O)C(F)(F)F)nn3)CC2)nc(N2CCN(C(=O)[C@H](CCCCN)n3cc(C(N)CC(C)C)nn3)CC2)n1 (stereo partly drawn) | 108% (active)
16 | CCOC(=O)c1ccc(Nc2cc3ccccc3c(=O)[nH]2)cc1 | -38.5%
17 | COC(=O)c1cc(N2CCNCC2)nc2ccccc12 | 17.5%
18 | CC(C)Cc1oc(C(=O)O)cc1CN | -1.6%
19 | O=C(Nc1ccccc1N1CCOCC1)c1ccc(OCc2cscn2)cc1 | 0.6%
20 | c1ccc(CCC2=NCCn3cccc32)cc1 | -3.6%
21 | CCOC(=O)c1ccc(COC(=O)CCc2nc(-c3ccccc3)c(-c3ccccc3)o2)cc1 | -0.9%

Row | Structure (SMILES) | inhibition
22 | CC(C)(c1ccccc1)c1ccc(OCCN)cc1 | 16.7%
23 | O=C(CCNS(=O)(=O)c1ccc(Br)cc1)NCC1CCCO1 (stereo not drawn) | 1.5%
24 | CC(Oc1ccccc1)C(=O)Nc1oc(-c2ccco2)c(-c2ccco2)c1C#N (stereo not drawn) | -15.8%
25 | O=C(NCc1ccco1)c1ccc(NS(=O)(=O)c2cccc([N+](=O)[O-])c2)cc1 | -4.6%
26 | Cc1nc(N2CCN(c3ccccn3)CC2)c2c(C)c(C(=O)Nc3ccc(F)cc3)sc2n1 | 47.4% (active)
27 | CCc1ccc(NC(=O)N[C@H](C(=O)O)C(C)CC)cc1 (stereo partly drawn) | 10%
28 | COCCCNC(=O)Cn1cc(C(=O)C2CC2)c2ccccc21 | 11.8%
29 | C[C@@H](CN1CCC[C@H]1CN1C(N)=NC[C@@H]1Cc1ccccc1)N1C[C@@H](Cc2ccccc2)N(CCCC2CCCC2)C1=N | 62.2% (active)
30 | Cc1cccc2c(=O)n3c(nc12)CCCCC3 | 6.4%
31 | Cc1cc(C)cc(OCC(=O)NCc2cc(C)nc3ccccc23)c1 | 7.7%
32 | O=S(=O)(c1ccc(NC(=S)NN=C(C2CC2)C2CC2)cc1)N1CCOCC1 | 45.9% (active)
33 | C#CCOCCOCCOCCNc1nc(N2CCN(C(=O)[C@H](CCCCN)n3cc([C@@H](N)C(C)CC)nn3)CC2)nc(N2CCN(C(=O)[C@H](Cc3ccc(O)cc3)n3cc([C@@H](N)C(C)CC)nn3)CC2)n1 (stereo partly drawn) | 95.9% (active)
34 | CCc1ccc(NC(=O)C(C)OC(=O)/C=C/c2cccc([N+](=O)[O-])c2)cc1 (stereo not drawn) | -15.4%
35 | O=C(OCC1O[C@@H](OC(=O)c2cc(O)c(O)c(O)c2)[C@@H](OC(=O)c2cc(O)c(O)c(O)c2)[C@@H](OC(=O)c2cc(O)c(O)c(O)c2)[C@@H]1OC(=O)c1cc(O)c(O)c(O)c1)c1cc(O)c(O)c(O)c1 (stereo partly drawn) | 138% (active)
36 | C#CCOCCOCCOCCNc1nc(N2CCN(C(=O)[C@H](CCC(=O)O)n3cc(C(N)CO)nn3)CC2)nc(N2CCN(C(=O)[C@H](CCCCN)n3cc(C(N)[C@H](C)CC)nn3)CC2)n1 (stereo partly drawn) | 5.8%
37 | CC(C)NC(=O)C(c1ccc(F)cc1)N(C(=O)CCC(=O)Nc1ccccn1)c1ccccc1F (stereo not drawn) | 2.6%
38 | CNC(=S)NNC(=O)c1ccc(N(C)C)cc1 | -10.9%
39 | CC(C)c1ccccc1OCC(O)CN(CC(O)COc1cccc2ccccc12)C(C)C (stereo not drawn) | 10.8%
40 | CCCOc1ccc(Cl)cc1Nc1nc(NCCO)nc(N2CCCC2)n1 | 60.4% (active)
41 | O=C(c1ccc[nH]c1=S)N1CCN(S(=O)(=O)c2ccc(Br)cc2Cl)CC1 | 1.2%
42 | CCCCCCCCCCOC(=O)Cn1c(COc2ccc(C)cc2)[n+](C)c2ccccc21 | 44.2%

Row | Structure (SMILES) | inhibition
43 | CC[n+]1cc(C)ccc1/C=C/c1ccc(N(C)C)cc1 | -286%
44 | Cc1ccc(N2C(=O)N3[C@@H]4c5ccccc5OC[C@@H]4[C@@H](c4ccccc4)[C@@]3(C)C2=O)cc1 | 6.8%
45 | CSCCC(NC(=O)c1ccc(Cl)cc1Cl)C(=O)NNC(=O)c1csc(N2CCOCC2)n1 (stereo not drawn) | 58.4% (active)
46 | CCCC[C@@H]1CN=C(N)N1CCCC | -4.4%
47 | CCSCc1nc(N)nc(NCCc2ccccc2)n1 | 8.1%
48 | CCc1c(C)nc(SCC(=O)NC2CCCC2)[nH]c1=O | -1.8%
49 | CC(=O)N1C(=O)/C(=C2\SC(=S)N(NC(=O)c3ccc(O)cc3)C2=O)c2ccccc21 | -62.3%
50 | CCN(CC(=O)NCc1cccs1)C(=O)c1ccc(OC)c(S(=O)(=O)N2CCOCC2)c1 | -0.3%
51 | CCOC(=O)[C@H]1[C@H]2COc3cc(OC)ccc3[C@@H]2N2C(=O)N(c3ccc(Br)cc3)C(=O)[C@@]12C | -15%
52 | CN(CCc1ccccn1)C(=O)c1ccc(OC2CCN(Cc3ccccn3)CC2)cc1 | 1.2%
53 | C=CCNCCCCOc1ccccc1 | 9.8%
54 | C=CCSC1=C(C#N)C(c2cc(Br)c(O)c(OC)c2)CC(=O)N1 (stereo not drawn) | 1.6%
55 | COCc1cc(=O)[nH]c2cc(NC(=O)C(F)(F)F)c(C)cc12 | 8.5%
56 | C=CCn1c(=S)sc2c(=O)[nH]c(C)nc21 | -13.8%
57 | Cc1cc(C)c(NC(=O)C[N+](C)(C)CC(O)COc2cccc3ccccc23)c(C)c1 (stereo not drawn) | 45.4% (active)
58 | O=C1CC(Cc2ccc(Cl)cc2)C(=O)N1c1cc(Cl)ccn1 (stereo not drawn) | 0%
59 | CN1CCN(C(=O)CCc2nc(-c3ccc(Cl)cc3)no2)CC1 | -0.3%
60 | O=C(COC(=O)Cn1cnc2ccccc2c1=O)NCc1ccccc1Cl | 45.4% (active)
61 | CCCCC(=O)Nc1ccc(C(=O)Nc2cc(C(F)(F)F)ccc2Cl)cc1 | -15%
62 | C#CCOCCOCCOCCNc1nc(N2CCN(C(=O)[C@H](CCC(=O)O)n3cc(C(N)CO)nn3)CC2)nc(N2CCN(C(=O)[C@H](Cc3ccc(O)cc3)n3cc(C(N)[C@H](C)CC)nn3)CC2)n1 (stereo partly drawn) | -1.7%
63 | CCCCNc1nc2c(c(=O)n(C)c(=O)n2C)n1Cc1cccc(OC)c1 | 21.5%
